Hits are enriched below; roughly 1% of the tested compounds scored in any of these assays.
SSB-PriA inh – inhibitors of Klebsiella pneumoniae PriA binding to SSB C-terminal tail, primary screen, biochemical, AlphaScreen; AlphaScreen SSBct-PriA binding, biotinylated peptide; inhibition, % at 33 µM; PriA–SSB C-terminal tail interaction (Klebsiella pneumoniae); actives 0.6% (n = 430,000); in the data active = inhibition mostly above about 37%, no sharp cut-off; inactive = mostly below about 20%;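 also: plate controls were negative control peptide for no effect and reference peptide for full effect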
Sa ugtP lethal – growth inhibition of ugtP-null S. aureus, primary screen, RN4220 ugtP deletion, OD600. 16 h. growth inhibition, % (no concentration beside the values). actives 0.54% (n = 330,000). AID 1259309, 2017; in the data active = growth inhibition above about 68%;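 also: plate controls were untreated wells for no effect and antibiotic for full effect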
Mtb betalactam – beta-lactam sensitization of Mtb H37Rv, H37Rv | inhibition, % at 25 µM | AID 434955, 2010 | M. tuberculosis H37Rv growth with meropenem, percent inhibition | actives 0.27% (n = 330,000); call rule not given here;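 also: growth measured after seven days incubation then overnight dye step; 0% = bacteria only wells and 100% = bacteria with antibiotic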
Mtb hypoxia rep – PubChem AID 1159583 | fluorescence inhibition, % (no concentration beside the values) | actives 0.1% (n = 300,000) | M. tuberculosis hypoxia-regulated fluorescent reporter, fluorescence; in the data active = fluorescence inhibition mostly above about 23%, no sharp cut-off; inactive = mostly below about 17%
Sa RN4220 lethal – growth inhibition of S. aureus RN4220, primary screen, OD600; 16 h; inhibition, % (concentration not given with the values); actives 0.33% (n = 330,000); AID 1259311, 2017; in the data active = inhibition above about 85%;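 also: plate controls were untreated cells for no effect and reference antibiotic for full effect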
An asterisk follows results filed as active; nt = no result shown; ! = not active in a repeat.

SMILES | SSB-PriA inh | Sa ugtP lethal | Mtb betalactam | Mtb hypoxia rep | Sa RN4220 lethal
COc1cc(Cl)c(C)cc1NC(=O)CSc1ccc(C)cc1 | -97 | 10 | 2 | -2 | 5
Cc1c(C)c([N+](=O)[O-])c(C)c(C)c1N | -6 | nt | nt | nt | nt
Cc1ccc(S(=O)(=O)N2CCN(c3ncnc4scc(-c5ccc(F)cc5)c34)CC2)cc1 | 0 | 99* | -6 | 6 | 98*
COc1ccc([N+](=O)[O-])c(S(=O)(=O)c2ccc(Cl)cc2)n1 | -9 | 100* | 21 | 3 | 100*
COC(=O)c1ccc(S(=O)(=O)NCC[C@H](O)c2cccn2C)cc1 | 5 | nt | nt | nt | nt
COc1cc2ccccc2cc1C(=O)N(CCN(C)C)c1nc2c(C)cccc2s1 | 41*! | -20 | 3 | -12 | -12
Cc1c(Cl)ccc2c(C(O)CBr)cc(-c3ccccc3)nc12 (stereo not given) | -9 | 96* | nt | 20 | 41
C#CCOCCOCCOCCNc1nc(N2CCN(C(=O)CCCCCCCCCCNC(=O)[C@H]([C@@H](C)CC)n3cc(CCCCN=C(N)N)nn3)CC2)nc(N2CCN(C(=O)CCCCCCCCCCNC(=O)[C@H](CO)n3cc(CCCCCN)nn3)CC2)n1 | 39* | nt | 99 | nt | nt
c1ccc(Cn2ncc3ccccc32)cc1 | -18 | 15 | 20 | 11 | 2
O=C(Nc1ccccc1Cl)c1ccccc1Oc1ccc(C(F)(F)F)cc1[N+](=O)[O-] | 47* | 31 | 10 | nt | -1
O=C(NC[C@H](O)c1csc2ccccc12)C(=O)Nc1cc(F)ccc1F | -17 | nt | nt | nt | nt
FC(F)(F)c1ccc(CSc2nccn2-c2ccccc2)cc1 | 48* | 9 | 5 | nt | 4
COc1cc2c(cc1NC(=O)CCC(=O)O)oc1ccccc12 | -6 | 1 | 2 | 13 | 4
Cc1cc(NC(=O)c2ccccc2C(F)(F)F)n(-c2nc3c(cnn3-c3ccccc3)c(=O)[nH]2)n1 | 24 | nt | nt | nt | nt
Cc1ccc(N/N=C(/C#N)c2nc(-c3cccs3)cs2)cc1 | -14 | nt | nt | nt | nt
FC(F)(F)c1cccc(NC(=S)Nc2ccc(Cl)c(Cl)c2)c1 | -18 | 101* | 95 | 10 | 101*
O=C(NCCc1nnc2ccc(SCc3cccc4ccccc34)nn12)c1ccccc1 | -1 | nt | nt | nt | nt
CCCCOc1ccc(C(=O)Nc2cc(C)no2)cc1 | 4 | nt | nt | nt | nt
COc1ccc(CCNC(=O)N2CCSC(c3ccccc3F)CC2)cc1 (stereo not given) | -4 | nt | nt | nt | nt
CC(C)(C)n1nc2c(c1NC(=O)Nc1ccc(Cl)cc1)CSC2 | 17 | nt | nt | nt | nt
C[C@H](Oc1ccccc1)C(=O)NCCn1ccnc1-c1ncccn1 | 93* | nt | nt | nt | nt
Cc1nc2ccccc2c(=O)n1/N=C/c1ccc([N+](=O)[O-])o1 | nt | nt | 100 | nt | nt
c1ccc(-c2cc3ccccc3nc2N2CCCC2)cc1 | -148 | 85* | 71 | nt | 0
CCOc1cc(CNCCO)cc(Br)c1OCc1ccc(Cl)cc1Cl | -6 | 98* | 100 | 25 | 100*
O=C(Nc1cnn([C@H]2CCOC2)c1)c1cc(=O)[nH]c(=O)[nH]1 | -3 | nt | nt | nt | nt
SMILES | SSB-PriA inh | Sa ugtP lethal | Mtb betalactam | Mtb hypoxia rep | Sa RN4220 lethal
CN(C)CCSc1nc2cc(S(=O)(=O)N3CCCCC3)ccc2o1 | -1 | 5 | 3 | 35* | 5
COc1ccc(Cl)cc1C(=O)NNC(=S)NC(=O)c1cc(-c2ccc(Cl)cc2)nc2ccccc12 | -5 | 57 | 96 | nt | 115*
CC(=O)Nc1ccc2nc(NC(=O)c3ccc([N+](=O)[O-])o3)sc2c1 | -1 | 98* | 44 | 14 | 18
CCN(CCNC(=O)C1CCCN(Cc2nc(-c3ccc(OC)cc3)oc2C)C1)c1ccccc1 (stereo not given) | 48* | -9 | 92 | -8 | -6
COc1ccc2sc(-c3ccc(N(C)C)cc3)c(C#CC(C)(C)O)c2c1 | 34 | 4 | nt | 2 | 4
Cc1ccc(NC(=S)N/N=C/c2ccc([N+](=O)[O-])s2)cc1 | nt | nt | 98 | nt | nt
CS(=O)(=O)N1CCN(c2ccc([N+](=O)[O-])c(N3CCCC3)c2)CC1 | 57* | nt | nt | nt | nt
O=C(O)CCNc1cc(N2CCN(C(=O)c3ccco3)CC2)c2noc3c2c1C(=O)c1ccccc1-3 | 54* | nt | 16 | nt | nt
CCn1nc(C)cc1-c1nnc(SCC(=O)Nc2ccccc2)n1CCCOC | 5 | -1 | -12 | 2 | -1
O=C(NN=Cc1cccc(F)c1)c1c(O)c2ccccc2[nH]c1=O | -12 | 100* | nt | -2 | 99*
Cc1ccc(-c2cc3ccccc3nc2N2CCOCC2)cc1 | -15 | 91* | -4 | -2 | -3

From PubChem
